Measurements from PubChem BioAssay (NCATS).
Values joined by “and” are separate entries in the source; they are usually repeats but may differ in a detail not shown here. Equal entries are not always repeated. Records with an inconclusive call do not appear. Active and inactive are the calls of the source. The call rests on the fitted dose curve; in most records, active means well fitted curve in the direction sought with a large enough effect; inconclusive means small, poorly fitted or top-dose-only effect, or another doubt; inactive means no such curve, though single readings can be large; an effect the other way counts as inactive or inconclusive.

Legend:
[1] = Cell Viability - LYMP1-003 - Assay at 24 hr (AID 963)
Summary of the method: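 Cells seeded at 2500/well, 5 hr at 37 C; compounds added; 24 hr at 37 C; CellTiter-Glo added, 30 min room temperature; luminescence read. Decrease in ATP taken as cytotoxicity, AC50 from Hill modelling.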

[2] = Cell Viability - LYMP1-003 - Assay at 40 hr (AID 964); further: nearly all actives have a fitted effect of over 60% in size; further: potency means the concentration at half of the fitted maximal effect
Summary of the method: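 Cells were seeded at 2500 per well and incubated 5 hr at 37 C. Compounds were added across a concentration series and left 40 hr at 37 C. CellTiter-Glo was added for 30 min at room temperature before luminescence reading.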

[3] = Cell Viability - LYMP2-003 (AID 965);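 further: cells exposed to compounds for 24 h before reading; nearly all actives have a fitted effect of over 50% in size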; further: potency means the concentration at half of the fitted maximal effect
Summary of the method: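 Human lymphoblastoid cells (2500/well) were pre-incubated 5 hr at 37 C, then exposed to compounds over a concentration range for 24 hr at 37 C. Intracellular ATP was read by CellTiter-Glo luminescence; AC50 came from Hill-equation fits.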

[4] = Cell Viability - LYMP2-004 (AID 966); further: nearly all actives have a fitted effect of over 65% in size; further: potency means the concentration at half of the fitted maximal effect
Summary of the method: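 Cells seeded 2500/well, rested 5 hr at 37 C, dosed across a concentration series, incubated 24 hr at 37 C, then CellTiter-Glo added for 30 min at room temperature and luminescence read. Hill fitting gave AC50.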

[5] = Cell Viability - LYMP2-009 (AID 968); further: nearly all actives have a fitted effect of over 55% in size; further: potency means the concentration at half of the fitted maximal effect
[6] = Cell Viability - LYMP2-011 (AID 969); further: nearly all actives have a fitted effect of over 60% in size; further: potency means the concentration at half of the fitted maximal effect
Summary of the method: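 2500 cells/well, 5 hr 37 C; compound added, 24 hr 37 C; CellTiter-Glo 30 min RT; luminescence. qHTS concentration-response, Hill-equation AC50. Tetraoctylammonium bromide positive control.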

[7] = Cell Viability - LYMP2-013 (AID 970); further: nearly all actives have a fitted effect of over 55% in size; further: potency means the concentration at half of the fitted maximal effect
Summary of the method: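 qHTS; 2500 lymphoblastoid cells/well; 5 hr 37 C settle; cpd 24 hr 37 C; CellTiter-Glo, 30 min RT; luminescence. AC50 = Hill fit.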

[8] = Cell Viability - LYMP2-017 (AID 972); further: nearly all actives have a fitted effect of over 55% in size; further: potency means the concentration at half of the fitted maximal effect
Summary of the method: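 2500 cells/well, 5 h 37 C; cpd 24 h 37 C in complete medium; CellTiter-Glo, 30 min RT; luminescence (ATP). AC50 via Hill fit, qHTS.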

[9] = Cell Viability - LYMP2-021 (AID 974);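 further: compound exposure lasts 24 hours at 37 °C; nearly all actives have a fitted effect of over 55% in size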; further: potency means the concentration at half of the fitted maximal effect
Summary of the method: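 Plate 2500 lymphoblastoid cells per well and incubate 5 hr at 37 C. Add compounds over a concentration range and incubate 24 hr at 37 C. Add CellTiter-Glo, wait 30 min at room temperature, read luminescence.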

[10] = Cell Viability - LYMP2-023 (AID 975); further: nearly all actives have a fitted effect of over 55% in size; further: potency means the concentration at half of the fitted maximal effect
Summary of the method: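 2500 cells/well, 5 hr 37 C; cpd 24 hr 37 C; CellTiter-Glo, 30 min RT; luminescence. qHTS conc-response, Hill fit -> AC50. Pos ctrl tetraoctylammonium bromide.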

[11] = Cell Viability - LYMP2-025 (AID 976); further: potency means the concentration at half of the fitted maximal effect
Summary of the method: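 Seed 2500 LYMP2-025 cells/well; 5 hr at 37 C; add compound; 24 hr at 37 C; add CellTiter-Glo; 30 min RT; read luminescence. AC50 from Hill-modelled concentration-response.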

[12] = Cell Viability - LYMP2-002 (AID 977); further: potency means the concentration at half of the fitted maximal effect
Summary of the method: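 Luminescent ATP readout (CellTiter-Glo, 30 min room temperature) after 24 h compound exposure at 37 C of a human lymphoblastoid line, 2500 cells/well. AC50 values derived by standard Hill fitting of qHTS concentration-response data.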

[13] = Cell Viability - LYMP2-006 (AID 978); further: nearly all actives have a fitted effect of over 60% in size; further: potency means the concentration at half of the fitted maximal effect
Summary of the method: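 Human lymphoblastoid cells, 2500 per well, were preincubated 5 hr at 37 C, then exposed to compounds for 24 hr at 37 C in complete medium. Viability was read as intracellular ATP by CellTiter-Glo luminescence; AC50 from Hill-equation fits of qHTS concentration-response data.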

[14] = Cell Viability - LYMP2-008 (AID 980); further: nearly all actives have a fitted effect of over 60% in size; further: potency means the concentration at half of the fitted maximal effect
Summary of the method: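 qHTS, human lymphoblastoid line, 2500 cells/well; 5 hr preincubation, 24 hr compound, 37 C. CellTiter-Glo ATP luminescence. AC50 via Hill equation. Tetraoctylammonium bromide positive control.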

[15] = Cell Viability - LYMP2-010 (AID 981); further: nearly all actives have a fitted effect of over 55% in size; further: potency means the concentration at half of the fitted maximal effect
Summary of the method: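 Luminescent ATP signal (CellTiter-Glo) served as the viability read-out. Cells of the human lymphoblastoid line were treated with compound over a concentration range for 24 hours at 37 C, and AC50 values came from Hill-equation modeling.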

[16] = Cell Viability - LYMP2-012 (AID 982); further: potency means the concentration at half of the fitted maximal effect
[17] = Cell Viability - LYMP2-016 (AID 984); further: nearly all actives have a fitted effect of over 55% in size; further: potency means the concentration at half of the fitted maximal effect
Summary of the method: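 Human lymphoblastoid cells (LYMP2-016), 2500/well in complete medium, preincubated 5 hr at 37 C, then compound-treated 24 hr at 37 C. Intracellular ATP read by CellTiter-Glo luminescence after 30 min at room temperature; AC50 from Hill-equation concentration-response fits.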

[18] = Cell Viability - LYMP2-018 (AID 985);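 further: compound exposure lasted 24 hr at 37 °C; nearly all actives have a fitted effect of over 50% in size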; further: potency means the concentration at half of the fitted maximal effect
Summary of the method: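 Luminescent ATP signal (CellTiter-Glo, read after 30 min at room temperature) reports viable cells after 24 hr compound treatment at 37 C. Concentration-response data were fitted to the standard Hill equation for AC50.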

[19] = Cell Viability - LYMP2-020 (AID 986); further: nearly all actives have a fitted effect of over 55% in size; further: potency means the concentration at half of the fitted maximal effect
Summary of the method: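 Luminescent ATP signal (CellTiter-Glo, 30 min at room temperature) is the read-out after 24 h compound treatment of lymphoblastoid cells at 37 C. AC50 values come from Hill-equation fits across concentrations.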

[20] = Cell Viability - LYMP2-005 (AID 967); further: potency means the concentration at half of the fitted maximal effect
Summary of the method: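 CellTiter-Glo luminescence (cellular ATP) read-out; LYMP2-005 lymphoblastoid cells, 2500/well, 5 h pre-incubation, then 24 h compound exposure at 37 C in complete medium. Tetraoctylammonium bromide positive control; AC50 by standard Hill fit.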

Measured: Potency

OCCOc1ccccc1
not listed: [20]
inactive: all other assays above

CC(COc1ccccc1)N(CCCl)Cc1ccccc1 (stereo not drawn)
active: [5] 39.8 µM | [6] 50.1 µM | [7] 39.8 µM | [8] 39.8 µM | [9] 50.1 µM | [10] 50.1 µM | [12] 50.1 µM | [13] 50.1 µM | [14] 39.8 µM | [19] 50.1 µM

CC(=O)Oc1ccccc1C(=O)Nc1ncc([N+](=O)[O-])s1
active: [2] 12.6 µM | [20] 31.6 µM | [6] 50.1 µM | [7] 39.8 µM | [9] 39.8 µM | [11] 31.6 µM | [12] 31.6 µM | [14] 31.6 µM | [15] 39.8 µM | [16] 39.8 µM | [17] 39.8 µM | [18] 39.8 µM

C[C@]12C/C(=C/O)C(=O)C[C@@H]1CC[C@@H]1[C@@H]2CC[C@@]2(C)[C@H]1CC[C@]2(C)O
active: [9] 63.1 µM | [15] 50.1 µM
inactive: [1] | [20] | [11]

Oc1cccc2cccnc12
active: [2] 31.6 µM and 39.8 µM | [3] 12.6 µM | [4] 15.8 µM and 12.6 µM | [5] 10 µM | [7] 15.8 µM | [8] 12.6 µM and 10 µM | [10] 25.1 µM | [12] 25.1 µM and 15.8 µM | [13] 25.1 µM and 15.8 µM | [14] 15.8 µM and 12.6 µM | [15] 12.6 µM and 10 µM | [16] 15.8 µM and 10 µM | [17] 15.8 µM | [18] 12.6 µM and 10 µM | [19] 12.6 µM and 10 µM

N[C@@H](Cc1ccc(N(CCCl)CCCl)cc1)C(=O)O
inactive: [1] | [2]
active: [3] 31.6 µM | [5] 39.8 µM | [6] 39.8 µM | [7] 39.8 µM | [8] 39.8 µM | [9] 39.8 µM | [10] 39.8 µM | [12] 39.8 µM | [13] 39.8 µM | [14] 31.6 µM | [15] 31.6 µM | [16] 31.6 µM | [17] 25.1 µM | [18] 25.1 µM | [19] 39.8 µM

Oc1ccc(Cl)cc1Cc1ccccc1
inactive: all assays above

CNCC(O)c1ccc(O)cc1 (stereo not drawn)
inactive: all assays above

CCCC(C)(COC(N)=O)COC(=O)NC(C)C (stereo not drawn)
inactive: all assays above

CCOP(=S)(OCC)Oc1cc(C)nc(C(C)C)n1
inactive: all assays above

Oc1ccccc1-c1ccccc1
inactive: all assays above

Clc1ccc(COC(Cn2ccnc2)c2ccc(Cl)cc2Cl)cc1 (stereo not drawn)
inactive: [1] | [3]
active: [6] 79.4 µM | [14] 50.1 µM | [18] 50.1 µM

NCC(O)c1ccc(O)cc1 (stereo not drawn)
inactive: all assays above

c1ccc2c(c1)Nc1ccccc1S2
inactive: all assays above
